Bioassay records as filed in PubChem BioAssay.
Mcl1 Bid PPI: Mcl-1/Bid interaction inhibition; actives 0.97% (n = 220,000); TR-FRET Mcl-1/Bid-Dy647 peptide binding, 1536-well; AID 1021; inhibition, % at 21.7 µM; Q07820;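 active = compounds that cut the binding signal by more than half at the single screening dose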;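 note: His-tagged Mcl-1 with europium anti-His antibody binding Bid BH3 peptide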
Target sequence (Q07820 whole entry, looked up): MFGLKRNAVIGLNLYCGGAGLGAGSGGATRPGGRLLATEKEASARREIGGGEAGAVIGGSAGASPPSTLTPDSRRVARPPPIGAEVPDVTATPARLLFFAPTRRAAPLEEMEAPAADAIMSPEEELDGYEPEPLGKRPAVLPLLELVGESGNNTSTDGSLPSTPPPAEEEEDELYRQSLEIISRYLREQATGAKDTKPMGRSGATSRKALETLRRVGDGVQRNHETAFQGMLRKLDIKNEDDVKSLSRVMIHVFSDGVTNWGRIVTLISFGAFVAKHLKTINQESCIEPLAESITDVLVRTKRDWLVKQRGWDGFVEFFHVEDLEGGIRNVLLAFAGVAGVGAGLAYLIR
Mcl1 Noxa PPI: Mcl-1/Noxa interaction inhibition; Q07820; TR-FRET Mcl-1/Noxa peptide binding, 2 h; inhibition, % at 21.7 µM; actives 1.5% (n = 220,000); AID 1022;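 active = compounds that cut the protein-peptide binding signal by more than 50% relative to plate controls in a single-dose test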;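 note: His-tagged Mcl-1 with rhodamine Noxa BH3 peptide and terbium anti-His antibody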
TNF death inh: blocks TNF-alpha induced death of Jurkat FADD-/- cells. Jurkat FADD-/- TNF necroptosis rescue, ATP luminescence, 24 h; 0 = TNF only, 100 = no-TNF cells. activation (protection from cell death), % at 10 µM. actives 0.068% (n = 220,000);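 active = activation, meaning protection from cell death, of at least 50% relative to plate controls; inactive = activation below 50%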;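 note: necroptosis triggered by 40 ng/mL TNF-alpha added together with compound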
Mcl-1 Bim block: inhibitors of Bim-Mcl-1 interaction, human; Q07820; Bead-based flow cytometry, Bim peptide-Mcl-1 binding; inhibition, % at 10 µM; actives 0.1% (n = 190,000); AID 1009; in the data active = inhibition above about 40%
L929 necroptosis: blocks zVAD induced death of L929 cells; L929 zVAD necroptosis rescue, ATP luminescence, 24 h; with zVAD 60 µM; viability rescue, % at 10 µM; actives 0.38% (n = 220,000); AID 1377;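 active = activation, scaled between plate controls, above about 75%, limit read from the data; inactive = activation under that limit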
MCL1-BIM inh: inhibitors of human MCL1 binding to BIM-BH3 peptide; AID 2057; GST-MCL1 / FITC-Bim-BH3 fluorescence polarization; Q07820; actives 0.68% (n = 320,000); inhibition, % at 10.9 µM;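 active = inhibition above the mean inhibition of all tested compounds plus 3 SD, set per campaign, cut at about 40% in these data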;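 note: higher means more loss of mP so more displacement of Bim peptide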
zVAD necrop conf: confirmed blocker of zVAD induced death in L929 cells. shares compounds with L929 necroptosis. L929 zVAD-induced necroptosis rescue, ATP luminescence, 24 h. actives 16% (n = 760). activation (protection from necroptosis), % at 10 µM. AID 463117;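 active = mean protection from necroptosis of at least 50% over duplicate tests; inactive = mean protection below 50%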
BCLXL inh confirm: Bcl-xL (human) inhibition, MCL1 counter-screen confirmation. shares compounds with MCL1-BIM inh. GST-Bcl-xL / FITC-Bim BH3 peptide FP binding. inhibition, % at 10.9 µM. actives 54% (n = 1,700). AID 2166;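 active = inhibition above a cutoff equal to the mean inhibition of all tested compounds plus 3 SD, cut at about 30% in these data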
Target sequence (Q07817 whole entry, looked up): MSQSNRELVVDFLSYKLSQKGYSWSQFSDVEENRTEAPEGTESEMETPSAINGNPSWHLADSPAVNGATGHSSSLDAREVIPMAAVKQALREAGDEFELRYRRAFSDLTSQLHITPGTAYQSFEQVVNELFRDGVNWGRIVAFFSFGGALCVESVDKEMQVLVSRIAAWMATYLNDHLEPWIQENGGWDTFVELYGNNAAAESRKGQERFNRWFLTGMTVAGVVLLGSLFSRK
MCL1 inh confirm: confirmation of human MCL1 and BIM-BH3 interaction inhibitors; shares compounds with MCL1-BIM inh; inhibition, % at 10.9 µM; GST-MCL1 / FITC-Bim-BH3 fluorescence polarization; actives 61% (n = 1,700);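 active = inhibition above the average of all tested compounds plus 3 SD, cut at about 40% in these data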
Numbers stand for hits; – = inactive; · = no result given; + = active, no number. The list is not random: actives were taken first. Their share in the collection is about 2.4%.

SMILES	Mcl1 Bid PPI	Mcl1 Noxa PPI	TNF death inh	Mcl-1 Bim block	L929 necroptosis	MCL1-BIM inh	BCLXL inh confirm	MCL1 inh confirm	others
O=c1[nH]c(C(Cl)Cl)nc2sc3c(c12)CCN(Cc1ccccc1)C3	–	94.2	–	–	–	101.8	55.7	77.5
Cc1cc(C(=O)NC(C)CCc2ccccc2)ccc1[N+](=O)[O-] (stereo not given)	·	·	·	·	·	–	·	·
N#CC(c1nc2ccccc2nc1N1CCCC1)S(=O)(=O)c1ccccc1 (stereo not given)	–	–	–	–	–	70.2	74.5	75.7
COC(=O)CCCCC1SCC(NC(=O)OC)C1NC(=O)OC (stereo not given)	–	–	–	–	–	49	–	–
O=C1c2ccccc2-c2onc3ccc(NCc4ccco4)c1c23	57	–	–	–	–	199	162	188
COc1ccc(Nc2nnc(SCc3cc(=O)n4ccsc4n3)s2)cc1	–	–	–	–	–	68.3	–	–
Nc1ccc2nc3c(=O)n(C4CCCCC4)c(=O)[nH]c3nc2c1	–	–	–	·	–	+	191	+
Cc1ccc(C)c(S(=O)(=O)C(C#N)c2nc3ccccc3nc2N2CCCC2)c1 (stereo not given)	–	–	–	–	–	77.7	–	–
Cc1cccn2c(=O)c3cc(C#N)c(=NC(=O)c4cccs4)n(CCCOC(C)C)c3nc12	–	–	–	·	–	74.1	–	–
CCc1ccccc1N1CC(C(=O)Nc2cc(C)on2)CC1=O (stereo not given)	·	·	·	·	·	–	·	·
Cc1cccc(NC(=O)COC(=O)c2cccc3c2C(=O)c2ccccc2C3=O)c1C	–	–	–	–	–	–	·	·
Nc1ncc(N=Nc2cc(C(=O)O)ccc2Cl)s1	–	66.9	–	·	–	44.9	36.1	82.1
CCOc1ccc2noc3c2c1C(=O)c1ccccc1-3	–	–	–	–	–	174	146	171
CC(C)c1ccc(NC(=O)Cn2nnc(C(=O)NCc3ccco3)c2N)cc1	·	·	·	·	·	–	·	·
CC1=CC(=Nc2c(C)n(C)n(-c3ccccc3)c2=O)C=CC1=O	–	–	–	·	77	126	–	–	zVAD necrop conf=50
O=C(Nc1ncc2c(n1)-c1ccccc1CC2)C1CC1	–	–	–	–	76	–	·	·	zVAD necrop conf=–
Cc1cc(NS(=O)(=O)c2ccc(NC(=O)Cc3cccs3)cc2)no1	–	–	–	–	–	–	·	·
COC(=O)CCC(=O)OC1(C)C(=O)C2=CN(Cc3ccc4c(c3)OCO4)C(c3ccc(OC)cc3)=CC2=C(Br)C1=O (stereo not given)	·	·	·	·	·	–	·	·
O=c1[nH]c2ccccc2nc1/C=C(\O)c1cccs1	–	–	–	–	–	100.5	87.6	91.3
CC1=CC(=O)c2c(O)ccc(O)c2C1=O	99	96	–	–	–	138	102	142
O=C(O)CCCNc1cc(N2CCN(C(=O)c3ccco3)CC2)c2noc3c2c1C(=O)c1ccccc1-3	·	·	·	·	·	157	193	164
COc1ccc(/C=N/Nc2nc3ccccc3s2)cc1O	–	–	59	–	79	·	·	·	zVAD necrop conf=76
Nc1cccc(C(=O)OCC(=O)Nc2cccc3c2C(=O)c2ccccc2C3=O)c1	77.4	64.1	–	–	–	118.5	107.1	146.2
CCOC(=O)c1sc(NC(=O)c2cc(-c3cccc(O)c3)on2)c(C(=O)OCC)c1C	–	–	–	–	·	–	·	·
Cc1ccc(N2CCN(c3ccc(NCc4nc5ccccc5n4C)cc3)CC2)cc1	–	–	–	–	–	90	52	48
SMILES	Mcl1 Bid PPI	Mcl1 Noxa PPI	TNF death inh	Mcl-1 Bim block	L929 necroptosis	MCL1-BIM inh	BCLXL inh confirm	MCL1 inh confirm	others
CCOc1ccc(/C=C2\CCCc3c2nc2ccccc2c3C(=O)O)cc1OC	·	·	·	·	·	+	183.4	+
Cc1cc(C)n2nc(C(=O)Nc3ccc4c(c3)OCCO4)nc2n1	·	·	·	·	·	–	·	·
COc1ccc(CNC(=O)C(=O)NCC2OCCN2S(=O)(=O)c2ccccc2)cc1 (stereo not given)	·	·	·	·	·	–	·	·
Cc1ccc(NS(=O)(=O)c2ccc3c(c2)CCN3C(=O)CCC(=O)O)cc1Cl	·	·	·	·	·	–	·	·
Cc1ccc(NC(=O)CCCC(=O)O)c(-c2nc3ccccc3[nH]c2=O)c1	·	·	·	·	·	–	·	·
Cc1nc2cc(NC(=O)Nc3ccc(Br)cc3)ccc2o1	–	–	–	–	80	–	·	·	zVAD necrop conf=–
Cc1nnc(C)c2c(C)n(-c3ccccc3N)c(C)c12	–	–	–	–	–	94	–	–
Cc1ccc2c(c1)c(=O)c1c3n2CCN(C(=O)CCl)C3CC1 (stereo not given)	–	–	–	–	–	55	30	44
COc1ccc(/C=N/NC(=O)c2ccc(Cn3cc([N+](=O)[O-])cn3)o2)cc1O	–	–	–	–	–	–	·	·
CCOCCCNC(=O)CCn1nc(-c2ccc(Cl)cc2)ccc1=O	·	·	·	·	·	–	·	·
O=C(COc1ccc(Cl)cc1Cl)N/N=C/C1CC=CCC1 (stereo not given)	·	·	·	·	·	–	·	·
Cc1cc(NC(=O)Cc2cccs2)no1	–	102	–	–	–	62	–	69
Cc1cc(/C=N/NC(N)=S)c(O)c(/C=N/NC(N)=S)c1	–	–	–	·	–	+	189.4	+
CCOc1cc(/C=C(\C#N)c2[nH]nc(N)c2C#N)ccc1O	–	78	–	–	81	–	·	·	zVAD necrop conf=–
Cc1nc(SCC(=O)Nc2cc(C(N)=O)cc(C(N)=O)c2)c2c(C)c(C)sc2n1	–	–	–	·	–	–	·	·
CCN(Cc1nc2ccccc2c(=O)[nH]1)Cc1nc2ccsc2c(=O)[nH]1	–	–	–	–	–	–	·	·
c1coc(C2=NCCc3ccccc32)c1	·	·	·	·	·	–	·	·
O=C(Nc1ccc2c(c1)OCO2)Nc1ccc(Br)cn1	–	–	–	–	79	–	·	·	zVAD necrop conf=–
C=CCn1c(C)cc(C2=NNC(=NC(C)(C)C)SC2)c1C	–	–	–	–	·	–	·	·
Cc1nc2nc(-c3cccs3)cn2nc1C	–	61.6	–	–	–	112.8	100.2	126.7
CCOC(=O)C1=C(COC(=O)c2ccc3ccccc3c2O)NC(=O)NC1C (stereo not given)	·	·	·	·	·	87.8	–	–
Oc1cccc2cc3cccc(O)c3c(O)c12	–	97	–	–	–	51	43	50
C/C(=N\Nc1cc(C)nc(NCc2ccccc2)n1)c1ccc([N+](=O)[O-])cc1	–	–	–	·	–	–	·	·
CCCCC1=CC2=C(c3ccco3)C(=O)C(C)(OC(=O)c3ccc(OC)cc3)C(=O)C2=CN1C1CCCCC1 (stereo not given)	–	–	–	·	–	51.5	40.7	59.2
COCCn1c(SCC(=O)Nc2ccc(C)cc2C)nc2c(oc3ccccc32)c1=O	–	–	–	–	–	–	·	·
Oc1ccccc1O	·	·	·	·	·	–	·	·
COc1ccc(Cn2c(=O)[nH]c3cc(C(=O)NCCCN4CCCCCC4)ccc3c2=O)cc1	–	–	–	–	–	–	·	·
